The values below come from PubChem BioAssay AID588579 (National Center for Advancing Translational Sciences (NCATS), 2011).

Values joined by “and” are separate entries in the source; they are usually repeats but may differ in a detail not shown here. Equal values may be shown once. The campaign covered roughly 400,000 compounds. About 2,200 (0.55%) were called active. Entries that show only a call come without a potency. Roughly 1% stayed inconclusive and do not appear here. The sample as a whole holds a higher share of actives than the screen did. Unmarked numbers belong to inactive results. The call rests on the fitted dose curve; in most records, active means well fitted inhibition curve with a large enough effect; inconclusive means small, poorly fitted or top-dose-only effect, or another doubt; inactive means no such curve, though single readings can be large or run the other way.
Potency means the concentration at half of the fitted maximal effect.

Sequence of DNA polymerase kappa (Homo sapiens) (Q9UBT6 whole entry, looked up): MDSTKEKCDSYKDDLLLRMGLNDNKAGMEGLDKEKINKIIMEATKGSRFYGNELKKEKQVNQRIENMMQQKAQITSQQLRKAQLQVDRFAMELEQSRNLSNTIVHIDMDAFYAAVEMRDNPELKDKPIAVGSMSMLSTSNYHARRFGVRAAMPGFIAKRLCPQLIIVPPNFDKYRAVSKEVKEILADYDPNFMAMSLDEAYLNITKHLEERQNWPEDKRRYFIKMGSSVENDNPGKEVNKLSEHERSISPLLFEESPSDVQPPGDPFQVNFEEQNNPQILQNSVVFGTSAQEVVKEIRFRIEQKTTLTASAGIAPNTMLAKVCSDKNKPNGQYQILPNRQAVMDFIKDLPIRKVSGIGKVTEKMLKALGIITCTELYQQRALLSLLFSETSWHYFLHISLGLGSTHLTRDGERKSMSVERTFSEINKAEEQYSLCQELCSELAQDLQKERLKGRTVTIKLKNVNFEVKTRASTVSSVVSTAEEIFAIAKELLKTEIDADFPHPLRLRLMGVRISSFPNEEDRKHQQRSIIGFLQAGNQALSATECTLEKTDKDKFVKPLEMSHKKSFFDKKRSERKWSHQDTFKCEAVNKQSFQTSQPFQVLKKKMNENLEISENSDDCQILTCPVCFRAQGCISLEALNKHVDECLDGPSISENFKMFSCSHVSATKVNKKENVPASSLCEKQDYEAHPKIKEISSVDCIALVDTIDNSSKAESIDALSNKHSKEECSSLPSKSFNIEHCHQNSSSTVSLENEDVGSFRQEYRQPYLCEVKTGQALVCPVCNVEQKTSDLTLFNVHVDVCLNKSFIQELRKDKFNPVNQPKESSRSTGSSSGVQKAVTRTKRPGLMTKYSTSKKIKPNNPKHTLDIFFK

The experiment concerns the target DNA polymerase kappa (Homo sapiens) (UniProt Q9UBT6). Kind of experiment: qHTS for Inhibitors of Polymerase Kappa. The following applies: purified Pol kappa, fluorescent DNA synthesis assay, 10 min; series mostly up to 107 µM. Put shortly: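 Fluorescent qHTS in 1536-well format: enzyme (10 nM) and compound sat 15 min at room temperature before 50 nM substrate (final) was added. Signal taken at 0 and 10 min; no-enzyme buffer wells were negative controls.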
In general terms: Quantitative high-throughput screening tests each substance at several concentrations.
`COc1cc2nc(N3CCCN(C)CC3)nc(NC3CC3)c2cc1OC`: the Potency result is “inactive”.

As to `Nc1ncnc2nnsc12`, the Potency result is “inactive”.

`O=C(c1ccco1)N1CCC2(CC1)CCN(c1ncccn1)CC2`: the Potency result is “inactive”.

As to `CN(c1ccccc1)S(=O)(=O)c1ccc(Cl)c(C(=O)OCC(=O)NCc2ccco2)c1`, the Potency was 79.4 µM (active).

On to `OCC(CO)NC1C[C@](O)(CO)[C@@H](O)[C@H](O)[C@H]1O` (stereo not given in full), for which the Potency result was “inactive”.

Turning to `Cc1ccc(-c2ncc(Cl)cc2-c2ccc(S(C)(=O)=O)cc2)cn1`, the Potency entry is “inactive”.

`CCN(CC)Cc1nc2sc(C)c(C)c2c(=O)[nH]1`: the Potency entry was “inactive”.

On to `CC(=O)Nc1ccc(S(=O)(=O)NC2(C(F)(F)F)C(=O)Nc3c2c(=O)[nH]c(=O)n3Cc2ccccc2)cc1` (stereo not given), for which the Potency entry is “inactive”.

With `CN1CCN(C(=O)c2cnn(-c3ccccc3)c2NC(=O)c2ccc([N+](=O)[O-])cc2)CC1`, the Potency entry was “inactive”.

`COc1ccccc1C(=O)NC(=O)COC(=O)c1ccco1`: the Potency result is “inactive”.

Take `CC(C)(C)n1ncc2c(=O)n(Cc3ccc(C(=O)c4ccccc4)cc3)cnc21`: the Potency entry is “inactive”.

In the case of `COC1C[C@@H](O[C@@H]2C(C)C(=O)OC(C)C(C)C(O)C(C)C(=O)[C@@]3(CO3)CC(C)C(OC3OC(C)CC(N(C)C)C3O)C2C)OC(C)[C@@H]1O` (stereo not given in full), the Potency entry is “inactive”.

Turning to `O=C(O)c1cccc(N=NN2CCCCCC2)c1`, the Potency result was “inactive”.

For `CC1(C)N=C(SCc2ccccc2Cl)c2ccccc2N1`, the Potency entry was “inactive”.

In the case of `OCC(O)C(O)C(O)C(O)C=Nc1ccc(/C=C/c2ccnc3ccccc23)cc1` (stereo not given), the Potency entry is “inactive”.

Take `CC[C@H](C)[C@H](NC(=O)[C@@H](N)CCC(=O)O)C(=O)N[C@@H](CC(C)C)C(=O)N[C@@H](CC(=O)O)C(=O)N[C@H](C(=O)N1CCC[C@H]1C(=O)N[C@@H](CO)C(=O)N[C@H](C(=O)O)[C@@H](C)O)C(C)C`: the Potency result is “inactive”.

Regarding `Oc1cc(O)c2c(c1)OC(c1ccc(O)c(O)c1)C(O)C2` (stereo not given), the Potency is 3.16 µM (active).

Turning to `CCOCCOC(=O)C(C)Oc1ccc(Oc2ncc(C(F)(F)F)cc2Cl)cc1` (stereo not given), the Potency result is “inactive”.

Consider `COc1ccccc1-n1c(=S)[nH]c2c(sc(=S)n2-c2ccc(C)cc2C)c1=O`, for which the Potency entry is “inactive”.

Consider `O=C(/C=C/c1ccco1)NC(=S)Nc1ccccc1Br`, for which the Potency was 50.1 µM (active).

`C[C@@H]1O[C@@H](OC[C@H]2O[C@@H](Oc3cc(O)c4c(c3)O[C@H](c3ccc(O)c(O)c3)CC4=O)[C@H](O)[C@@H](O)[C@@H]2O)[C@H](O)[C@H](O)[C@H]1O`: the activity, negative = inhibition was -8.33% [at 60.1 µM].

Consider `CN(C)c1ccc(/C=C2\C=Cc3ccccc32)cc1Br`, for which the Potency result was “inactive”.

`Oc1ccc(Cl)c2c1CCC2`: the activity, negative = inhibition is 2.83% [at 19.4 µM].

Turning to `Cc1c(S(=O)(=O)O)oc2c1C(=O)C(=O)c1c-2ccc2c1CCCC2(C)C`, the Potency was 35.5 µM (active).

As for `FC(F)(F)c1ccccc1-c1cc(NCc2ccccc2)ncn1`, the Potency entry was “inactive”.

Consider `CC1CCN(C(=O)COC(=O)CCC(=O)c2cccs2)CC1`, for which the Potency entry is “inactive”.

`COc1ccc(C2(C#N)CCC(C(=O)O)CC2)cc1OC1CCCC1` (stereo not given): the activity, negative = inhibition is 1.33% [at 19.4 µM].

As for `O=C(Nc1cccc(F)c1)N1CC2(CCN(C(=O)c3cnccn3)CC2)C1`, the Potency result is “inactive”.

For `COc1cccc(Nc2ncc3ncc(=O)n(C4CC4)c3n2)c1`, the Potency entry was “inactive”.

`Nc1nc(N)c(N=O)c(N)n1`: the Potency entry is “inactive”.

Turning to `CCN(CC)CCOc1ccc2c(c1)C(=NNC(=O)c1ccccn1)c1cc(OCCN(CC)CC)ccc1-2`, the Potency is 10 µM (active).

With `COc1cc(C(=O)N2CCOCC2)cc(OC)c1OC`, the activity, negative = inhibition was -0.831% [at 19.4 µM] and 0.0712% [at 19.4 µM].

For the compound `O=c1/c(=C/c2ccc(CNS(=O)(=O)c3ccccc3)o2)sc2n1CCN=2`, the Potency result is “inactive”.

Take `N#Cc1ccc[n+](CC(=O)c2ccc(F)cc2)c1`: the Potency entry was “inactive”.

For the compound `Cc1nc2cnc(Oc3cccc(Cl)c3)nc2n(C2CC2)c1=O`, the Potency entry was “inactive”.

Take `Clc1ccccc1CSc1nncn2c1cc1occc12`: the Potency entry was “inactive”.

Consider `COc1ccc(-c2cc(C(=O)NCc3cc(OC)c(OC)c(OC)c3)[nH]n2)cc1`, for which the Potency entry was “inactive”.

For `CC(=O)c1ccc(S(=O)(=O)N2CCN(C(=O)/C=C/c3ccc4ccccc4n3)CC2)cc1`, the Potency was 79.4 µM (active).

Take `COc1ccc(-c2nc3cnc(Oc4ccccc4)nc3n(Cc3cccs3)c2=O)cc1`: the Potency result is “inactive”.

For the compound `Cc1ccc(-c2nnc(Nc3ccc(C(=O)N(C)C)cc3)c3ccccc23)cc1S(N)(=O)=O`, the Potency entry was “inactive”.

As for `CN(C)c1ccc(/C=C/c2sc3ccccc3[n+]2CCCCBr)cc1`, the Potency result was “inactive”.

With `C[C@]12CC[C@@H]3C(=CCc4cc(O)ccc43)[C@@H]1CCC2=O`, the activity, negative = inhibition is -6.88% [at 12 µM].

For the compound `C=C1C(=O)C23C(O)C1CCC2[C@]12COC3(O)C(O)C1C(C)(C)CC[C@H]2O` (stereo not given in full), the Potency entry was “inactive”.

As to `C=CCOC(=O)C(=C)C`, the Potency result is “inactive”.

For `COC(=O)N1CCC2(CCCN(c3ccncc3)C2)CC1`, the Potency result is “inactive”.

Take `CN(Cc1ccco1)c1ncncc1-c1ccoc1`: the activity, negative = inhibition was -13.8% [at 60.1 µM].

Consider `C=CCC1CCC(=O)N2CCCC12` (stereo not given), for which the Potency entry was “inactive”.

Regarding `CCOc1cccc2c1N[C@@H](c1ccc(C(=O)O)cc1)[C@H]1CC=C[C@@H]21`, the Potency was 3.98 µM (active).

As to `Cc1cccc(-c2nnc(SC(C)C(=O)Nc3ccccc3)n2C)c1` (stereo not given), the Potency result is “inactive”.

On to `CCc1nnc(NC(=O)CCC(=O)NCc2ccccc2OC)s1`, for which the Potency entry is “inactive”.

On to `COc1ccc(Cl)cc1NC(=O)CCS(=O)(=O)c1ccc(Br)cc1`, for which the Potency is 79.4 µM (active).

On to `O=c1c(-c2ccc(F)cc2)nc2cnc(N3CCOCC3)nc2n1-c1ccccc1`, for which the Potency entry is “inactive”.

For `Cc1cc(C)c2nc(-c3ccco3)cc(C(=O)O)c2c1`, the Potency was 22.4 µM (active).

`Cc1cn([C@H]2CC(F)[C@@H](CO)O2)c(=O)[nH]c1=O` (stereo not given in full): the activity, negative = inhibition was -4.8% [at 19.4 µM].

Turning to `Cc1cccc(CN2Cc3cccc4c3[C@H](C=CC4)CC2=S)c1`, the Potency entry is “inactive”.

As to `CNc1ncnc2ccc(-c3cccc(NS(C)(=O)=O)c3)cc12`, the Potency entry was “inactive”.

As to `CC1(C)OC2CO[C@]3(COS(N)(=O)=O)OC(C)(C)OC3C2O1` (stereo not given in full), the Potency entry was “inactive”.

Turning to `FC(F)(F)c1ccccc1-c1nc(-n2ccnc2)c2ccccc2n1`, the Potency entry was “inactive”.

Consider `COc1ccc(Cl)cc1NC(=O)CCC(=O)c1ccc(C)cc1`, for which the Potency entry is “inactive”.

Turning to `COc1ccc(S(=O)(=O)N2CCN(CC(=O)N3CCOCC3)CC2)cc1OC`, the Potency result is “inactive”.

With `CSc1nnc(SCc2nc3sc(C(=O)O)c(C)c3c(=O)[nH]2)s1`, the Potency was 25.1 µM (active).

For `CC(=O)c1ccc(S(=O)(=O)N2CCC(Oc3ccc(-n4cnnn4)cc3)CC2)cc1`, the Potency result was “inactive”.

Turning to `COc1ccc(CC(=O)Nc2sc(Cc3ccccc3)c(C)c2C(N)=O)cc1`, the Potency entry was “inactive”.

As to `Cn1c(N)c(C(=O)COC(=O)c2ccccc2NCc2ccco2)c(=O)n(C)c1=O`, the Potency entry is “inactive”.

For the compound `Cc1nc2cnc(N3CCN(C)CC3)nc2n(CCC#N)c1=O`, the Potency entry is “inactive”.

For the compound `Cc1cnc(CNc2cc(-c3c(C)noc3C)ncn2)cn1`, the activity, negative = inhibition was 0.34% [at 60.1 µM].

`COc1ccc(C2=Nn3c(nnc3-c3ccccc3OC)SC2)cc1OC1CCCC1`: the Potency is 39.8 µM (active).

Consider `CCC(C)Cn1c(O)cc2nn(-c3nc4ccccc4s3)c(=O)c-2c1C` (stereo not given), for which the Potency was 25.1 µM (active).

In the case of `CC(C)(C)C1C/C(=C/c2ccco2)C(=O)/C(=C/c2ccco2)C1` (stereo not given), the Potency result is “inactive”.

Take `COC(=O)c1ccccc1NS(=O)(=O)c1ccc2c(c1)CCCN2C(C)=O`: the Potency result was “inactive”.

`CC(C)[C@H]1CC[C@@H](C)C[C@H]1O`: the activity, negative = inhibition is -5.92% [at 19.4 µM].

Take `C=CC1=C(C(=O)O)N2C(=O)[C@@H](NC(=O)/C(=N\OCC(=O)O)c3csc(N)n3)[C@H]2SC1`: the Potency is 50.1 µM (active).

Consider `Fc1ccc(Cl)cc1-c1nc(Nc2ccncc2)c2nccnc2n1`, for which the Potency result was “inactive”.

Consider `Cc1csc(NCC(=O)c2c[nH]c3ccccc23)n1`, for which the Potency result is “inactive”.

Regarding `CCOC(=O)C1CCCN(C(=O)c2ccc(CS(=O)(=O)c3ccc(Br)cc3)o2)C1` (stereo not given), the Potency result is “inactive”.

Regarding `COc1ccc(Cc2nnc(NC(=O)Cc3cccs3)s2)cc1`, the Potency is 14.1 µM (active).

On to `O=c1nc2s/c(=C\c3ccco3)c(=O)n2nc1Cc1ccccc1`, for which the Potency is 31.6 µM (active).

As for `Cc1noc(C)c1-c1nc(Nc2ccccc2)c2ccccc2n1`, the Potency entry is “inactive”.

Turning to `O=C(COC(=O)c1cc(S(=O)(=O)N2CCOCC2)ccc1Cl)NCCc1ccccc1`, the Potency result is “inactive”.

`COCOc1cc(O)c(C(=O)/C=C/c2ccc(OCOC)c(OCOC)c2)c(OCOC)c1`: the Potency result was “inactive”.

For `CC1(C)O[C@@H]2C[C@@H]3[C@H]4C[C@@H](F)C5=CC(=O)C=C[C@]5(C)[C@@]4(F)[C@@H](O)C[C@]3(C)[C@]2(C(=O)CO)O1`, the Potency result is “inactive”.

In the case of `COc1ccccc1OCCOc1ccc(/C=C2\C(=N)N3N=C(C)SC3=NC2=O)cc1`, the Potency result was “inactive”.

Consider `CC(=O)OC1CCC2(O)CC1(C)CCC1C2CC1(C)C` (stereo not given), for which the Potency entry was “inactive”.

With `COCCn1c(=O)c(-c2cc(F)cc(F)c2)nc2cnc(N3CCNCC3)nc21`, the Potency result was “inactive”.

Turning to `Cc1nc2cnc(N3CCN(C)CC3)nc2n(C[C@H]2CCCO2)c1=O`, the Potency entry was “inactive”.

Take `O=C(O)c1ccc(NS(=O)(=O)c2ccc3c(c2)C(=O)c2cc(S(=O)(=O)Nc4ccc(C(=O)O)cc4)ccc2-3)cc1`: the Potency was 79.4 µM (active).

In the case of `Oc1c(C(c2ccccc2Cl)N2CCOCC2)sc2nc(-c3ccco3)nn12` (stereo not given), the Potency entry is “inactive”.

With `O=C(Nc1cccc(C(F)(F)F)c1)c1cc(Br)cc(Br)c1O`, the activity, negative = inhibition was -0.617% [at 19.4 µM].

With `COc1cc(NC(=O)c2cc3ccc4cccnc4c3[nH]2)cc(OC)c1OC`, the Potency result is “inactive”.

Consider `COCCNc1ncnc2ccc(-c3cccnc3)cc12`, for which the Potency result is “inactive”.

For `O=C(c1ccc(Br)o1)N1CCN(CCOc2ccccc2)CC1`, the Potency entry was “inactive”.

`COC1=C/C(=C/c2c(N)n3nc(CC(=O)N4CCOCC4)sc3nc2=O)C=CC1=O`: the Potency is 79.4 µM (active).

For `O=C(Nc1nc(-c2ccco2)c(-c2ccco2)s1)c1ccco1`, the Potency was 79.4 µM (active).

`O=C(O)C(O)[C@@](O)(Cc1ccc(O)cc1)C(=O)O` (stereo not given in full): the Potency result is “inactive”.

In the case of `O=C(CSC(=S)N1CCCCC1)c1c(F)cccc1F`, the Potency result is “inactive”.

For the compound `CC(C)C1N=C2c3ccccc3N=C(SCC(=O)c3ccc(O)c(O)c3)N2C1=O` (stereo not given), the Potency is 20 µM (active).

For the compound `O=C(Nc1cc(Cl)ccc1N1CCOCC1)c1ccc(N2CCCC2=O)cc1`, the Potency entry is “inactive”.

Take `O=[N+]([O-])c1cc(-c2nc(-c3ccccc3)no2)ccc1NCc1ccco1`: the Potency result was “inactive”.

Turning to `COc1ccc(-c2nc3cnc(OC)nc3n(Cc3ccc(F)cc3)c2=O)cc1`, the Potency entry is “inactive”.

On to `O=c1c(-c2ccc(F)c(F)c2)nc2cncnc2n1-c1ccccc1`, for which the Potency result is “inactive”.
